{"source": "PubChem BioAssay (EPA / NIEHS)", "note": "Records with an inconclusive call do not appear. Active and inactive are the calls of the source. Rule for the calls: active = hit-call score of the fitted dose curve at least 0.9, where 1 is the maximum; inconclusive = response in the unintended direction; inactive = score below 0.9."}
{"target": "Nuclear receptor subfamily 4 group A member 2 (Homo sapiens) (UniProt P43354)", "sequence (P43354 whole entry, looked up)": "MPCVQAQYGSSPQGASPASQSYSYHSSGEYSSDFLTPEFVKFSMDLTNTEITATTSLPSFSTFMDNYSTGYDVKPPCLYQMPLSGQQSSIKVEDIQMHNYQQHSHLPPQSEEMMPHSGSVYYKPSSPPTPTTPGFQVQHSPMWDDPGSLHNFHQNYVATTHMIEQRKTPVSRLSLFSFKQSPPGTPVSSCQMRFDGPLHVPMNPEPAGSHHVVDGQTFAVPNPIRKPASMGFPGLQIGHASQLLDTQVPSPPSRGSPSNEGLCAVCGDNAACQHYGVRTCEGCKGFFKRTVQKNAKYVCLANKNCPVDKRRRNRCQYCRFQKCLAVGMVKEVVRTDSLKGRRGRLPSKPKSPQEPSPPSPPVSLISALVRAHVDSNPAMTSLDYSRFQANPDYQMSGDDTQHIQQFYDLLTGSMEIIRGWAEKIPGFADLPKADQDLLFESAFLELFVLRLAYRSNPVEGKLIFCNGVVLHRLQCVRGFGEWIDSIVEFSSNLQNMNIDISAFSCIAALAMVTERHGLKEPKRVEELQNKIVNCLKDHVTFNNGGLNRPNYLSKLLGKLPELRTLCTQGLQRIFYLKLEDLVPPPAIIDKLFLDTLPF", "assay": "ATG_NURR1_TRANS: Attagene TRANS-FACTORIAL HepG2 Assay for human Nuclear Receptor Related Protein 1 (NURR1) (AID 2282985)", "conditions": "HepG2 Attagene TRANS reporter, mRNA readout", "description": "ATG_TRANS is a cell-based, multiplexed-readout assay that uses HepG2, a human liver cell line, with measurements taken at 24 hours after chemical dosing in a 24-well plate.ATG_NURR1_TRANS is one of 30 assay component(s) measured or calculated from the ATG_TRANS assay. It is designed to make measurements of mRNA induction, a form of inducible reporter, as detected with fluorescence intensity signals by Reverse transcription polymerase chain reaction (RT-PCR) and Capillary electrophoresis technology.Data from the assay component ATG_NURR1_TRANS was analyzed into 1 assay endpoint. This assay endpoint, ATG_NURR1_TRANS, was analyzed in the positive analysis fitting direction relative to DMSO as the negative control and baseline of activity. Using a type of inducible reporter, measures of mRNA for gain-of-signal activity can be used to understand the reporter gene at the transcription factor-level as they relate to the gene NR4A2. Furthermore, this assay endpoint can be referred to as a primary readout, because this assay has produced multiple assay endpoints where this one serves a reporter gene function. To generalize the intended target to other relatable targets, this assay endpoint is annotated to the nuclear receptor intended target family, where the subfamily is orphan.\nHuman liver HepG2 cells are transiently transfected with multiple reporter transcription units (MRTUs) in 6-well plates using FuGene 6 reagent (Roche; 3 ml FuGene/1 mg DNA). The MRTU constructs are regulated by a cis-regulating element (promoter). […] A major difference between the CIS and TRANS system is that in CIS activities of endogenous TFs are measured, whereas the TRANS assay evaluates changes in activities of exogenous, chimeric NR-Gal4 proteins. […] At the end of 24 hour incubation, total RNA was isolated using TriZol reagent (Invitrogen). The isolated RNA is then reverse-transcribed using oligo(dT) primer and Mo-MLV reverse transcriptase (Invitrogen) with DNAse I (Ambion) treatment for 30 min. The one-tenth of the produced cDNA was amplified by PCR using Taq DNA polymerase (Invitrogen) and two reporter sequence-specific primers. The PCR products were fluorescently labeled by primer extension with 6-arboxyfluorescein (6-FAM) 5'-labeled reporter sequence-specific primer (2 min at 95 C, 20 s at 68 C and 10 min at 72 C) and these products were digested with 5U of HpaI (New England Biolabs) for 2h at 37 C. The fragments were purified using Qiaquick PCR columns (Qiagen), analyzed on an ABI 3130xL genetic analyzer (Applied Biosystems) with peak positions identified by using a set of X-rhodamine (ROX)-labeled MapMarker1000 molecular weight standards (BioVentures). The raw capillary electrophoresis data was processed using Attagraph software (Attagene)."}
{"smiles": "CC(CCO)CC(C)(C)C", "note": "(stereo not given)", "outcome": "inactive"}
{"smiles": "[Na+]", "outcome": "inactive"}
{"smiles": "CCNC(=S)NCC", "outcome": "inactive"}
{"smiles": "Cc1cc(O)c(C)c(C)c1O", "outcome": "inactive"}
{"smiles": "CCOC(=O)C=Cc1ccccc1", "outcome": "inactive"}
{"smiles": "CC1(C)[C@H](C=C(Cl)Cl)[C@H]1C(=O)OCc1cccc(Oc2ccccc2)c1", "outcome": "inactive"}
{"smiles": "OCCCO", "outcome": "inactive"}
{"smiles": "c1coc(CNc2ncnc3nc[nH]c23)c1", "outcome": "inactive"}
{"smiles": "CC(C)Cc1ccc(C(C)C(=O)O)cc1", "note": "(stereo not given)", "outcome": "inactive"}
{"smiles": "CCCCCCCCOC(C)=O", "outcome": "inactive"}
{"smiles": "C=COCC1CCC(COC=C)CC1", "note": "(stereo not given)", "outcome": "inactive"}
{"smiles": "CCOC(=O)CCCCCCCCC(=O)OCC", "outcome": "inactive"}
{"smiles": "CC(C)COC(=O)c1ccccc1O", "outcome": "inactive"}
{"smiles": "C=C(C)C(=O)OCCN(C)C", "outcome": "inactive"}
{"smiles": "N#CCCNCCC#N", "outcome": "inactive"}
{"smiles": "CC(=O)c1ccc2ccccc2c1", "outcome": "inactive"}
{"smiles": "C=CC(=O)OCC(CO)(COC(=O)C=C)COC(=O)C=C", "outcome": "inactive"}
{"smiles": "C[C@]12CC[C@@H]3c4ccc(O)cc4CC[C@H]3[C@@H]1CC[C@@H]2O", "outcome": "inactive"}
{"smiles": "COC(=O)c1ccc(C(=O)OC)cc1", "outcome": "inactive"}
{"smiles": "CCCC1CCC(=O)CC1", "outcome": "inactive"}
{"smiles": "NC(=O)c1cccnc1", "outcome": "inactive"}
{"smiles": "CCCCCCCCSCc1cc(C)c(O)c(CSCCCCCCCC)c1", "outcome": "inactive"}
{"smiles": "Cc1cccc(C)c1", "outcome": "inactive"}
{"smiles": "CCCCOCCOC(=O)c1ccccc1C(=O)OCCOCCCC", "AC50": "45.3 µM (active)"}
{"smiles": "CC(C)(O)CCc1ccccc1", "outcome": "inactive"}
{"smiles": "CC(C)OB(OC(C)C)OC(C)C", "outcome": "inactive"}
{"smiles": "CCC(C)(C)C1CCC(OC)CC1", "note": "(stereo not given)", "outcome": "inactive"}
{"smiles": "CCC(=O)OC(C)(C)C1CC=C(C)CC1", "note": "(stereo not given)", "outcome": "inactive"}
{"smiles": "CCCCCCCOC(C)=O", "outcome": "inactive"}
{"smiles": "C=CCOC(=O)/C=C\\C(=O)OCC=C", "outcome": "inactive"}
{"smiles": "O=C1CCC(=O)N1", "outcome": "inactive"}
{"smiles": "C[C@H](CCC(=O)O)[C@H]1CC[C@H]2[C@@H]3CC[C@@H]4C[C@H](O)CC[C@]4(C)[C@H]3CC[C@]12C", "AC50": "27.7 µM (active)"}
{"smiles": "CC/C(=C(\\c1ccccc1)c1ccc(OCCN(C)C)cc1)c1ccccc1", "outcome": "inactive"}
{"smiles": "O=C(C=Cc1ccccc1)OCCCc1ccccc1", "outcome": "inactive"}
{"smiles": "CC(C)CCOC(=O)CC(C)C", "outcome": "inactive"}
{"smiles": "COc1ccc2[nH]cc(CCNC(C)=O)c2c1", "outcome": "inactive"}
{"smiles": "S=c1[nH][nH]c(=S)s1", "outcome": "inactive"}
{"smiles": "CNC(=C[N+](=O)[O-])NCCSCc1ccc(CN(C)C)o1", "outcome": "inactive"}
{"smiles": "Cc1cc(N)n(-c2ccccc2)n1", "outcome": "inactive"}
{"smiles": "COC(=O)C(C)Oc1ccc(Oc2ncc(C(F)(F)F)cc2Cl)cc1", "note": "(stereo not given)", "outcome": "inactive"}
